Results as given in PubChem BioAssay (NCI).
The panel holds about 83,000 compounds, 20% with a hit somewhere; the sample as a whole holds those more often.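 Growth was measured after 48 h exposure to one concentration of compound in 96-well plates. Values under 10 count as active.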 The source made the active and inactive calls.

Tests used:
Assay in all cases: NCI-60 one-dose screen, 48 h (100 = growth as untreated, 0 = no growth, -100 = all killed)
Settings in all cases: 10 µM unless noted
NCI-H23 lung = system: NCI-H23 lung
NCI-H226 lung = system: NCI-H226 lung
NCI-H322M lung = system: NCI-H322M lung
HOP-62 NSCLC = system: HOP-62 NSCLC
NCI-H460 lung = system: NCI-H460 lung
HOP-92 NSCLC = system: HOP-92 NSCLC
A549/ATCC NSCLC = system: A549/ATCC NSCLC
786-0 renal = system: 786-0 renal
COLO 205 colon = system: COLO 205 colon
DU-145 prostate = system: DU-145 prostate
K-562 leukemia = system: K-562 leukemia
MALME-3M melanoma = system: MALME-3M melanoma
MDA-MB-231 breast = system: MDA-MB-231 breast
RXF 393 renal = system: RXF 393 renal
SF-268 CNS = system: SF-268 CNS
SF-295 CNS = system: SF-295 CNS
SF-539 CNS = system: SF-539 CNS
UACC-257 melanoma = system: UACC-257 melanoma
M14 melanoma = system: M14 melanoma

Measured: growth

O=C(Nc1cccc(-n2cc(-c3ccncc3)c(-c3cc(O)cc(Cl)c3)n2)c1)Nc1ccc(Cl)c(Cl)c1
inactive: NCI-H226 lung 14.5% | NCI-H322M lung 19.5% | COLO 205 colon 22.4% | SF-268 CNS 16.2%
active: NCI-H23 lung -20.5% | HOP-62 NSCLC -44.2% | NCI-H460 lung 0.213% | HOP-92 NSCLC -30.5% | A549/ATCC NSCLC 3.96% | 786-0 renal -72.1% | DU-145 prostate -15.1% | K-562 leukemia 1.06% | MALME-3M melanoma -35.1% | MDA-MB-231 breast -38.1% | RXF 393 renal -70.3% | SF-295 CNS -50.5% | SF-539 CNS -29% | UACC-257 melanoma -70.7% | M14 melanoma -69.2%

COc1cnc2c(c1)C(=O)c1c-2n(CCCN2CCCC2)c(=O)c2cc(F)ccc12
active: NCI-H23 lung -19.5% | NCI-H226 lung -81.2% | NCI-H322M lung 4.72% | HOP-62 NSCLC -16.4% | NCI-H460 lung -47.9% | HOP-92 NSCLC -5.39% | A549/ATCC NSCLC -80.4% | 786-0 renal -88.5% | COLO 205 colon -6.43% | DU-145 prostate -1.81% | K-562 leukemia -45.1% | MALME-3M melanoma -71.9% | RXF 393 renal -81% | SF-295 CNS -20.4% | SF-539 CNS -39.3% | UACC-257 melanoma -12.2% | M14 melanoma 2.05%
inactive: MDA-MB-231 breast 23% | SF-268 CNS 12.1%

CCN(CC)c1ccc(N=C2C=CC(=O)C=C2NC(C)=O)cc1
inactive: NCI-H23 lung 92.9% | NCI-H226 lung 93.7% | NCI-H322M lung 105% | HOP-62 NSCLC 107% | NCI-H460 lung 106% | HOP-92 NSCLC 104% | A549/ATCC NSCLC 100% | 786-0 renal 111% | COLO 205 colon 96.8% | DU-145 prostate 111% | K-562 leukemia 77.9% | MALME-3M melanoma 142% | MDA-MB-231 breast 81.7% | RXF 393 renal 94.8% | SF-268 CNS 94% | SF-295 CNS 115% | SF-539 CNS 95.3% | UACC-257 melanoma 90.7% | M14 melanoma 109%

COc1ccccc1-n1c(-c2ccc(O)cc2C)cn2c3c(=O)[nH]c(=O)n(C)c3nc12
inactive: NCI-H23 lung 91.6% | NCI-H226 lung 92.4% | NCI-H322M lung 113% | HOP-62 NSCLC 79.3% | NCI-H460 lung 93.1% | HOP-92 NSCLC 49.4% | A549/ATCC NSCLC 86.6% | 786-0 renal 72.2% | COLO 205 colon 102% | DU-145 prostate 112% | K-562 leukemia 98.9% | MALME-3M melanoma 97.6% | MDA-MB-231 breast 65% | RXF 393 renal 72.4% | SF-268 CNS 86.4% | SF-295 CNS 99.8% | SF-539 CNS 88.8% | UACC-257 melanoma 82.2% | M14 melanoma 88.7%

O=C1NC(=S)S/C1=C\c1cc(Br)ccc1O
inactive: NCI-H23 lung 84.7% | NCI-H226 lung 91.4% | NCI-H322M lung 92.3% | HOP-62 NSCLC 81.6% | NCI-H460 lung 102% | HOP-92 NSCLC 75.7% | A549/ATCC NSCLC 107% | 786-0 renal 109% | COLO 205 colon 95% | DU-145 prostate 105% | K-562 leukemia 112% | MALME-3M melanoma 71.8% | MDA-MB-231 breast 96.7% | RXF 393 renal 115% | SF-268 CNS 90.1% | SF-295 CNS 111% | SF-539 CNS 93.1% | UACC-257 melanoma 105% | M14 melanoma 88.5%

COC(=O)C1=CCC(n2cnc3c(N)ncnc32)O1 (stereo not given)
active: RXF 393 renal -7.73%
inactive: NCI-H23 lung 92% | NCI-H226 lung 87.5% | NCI-H322M lung 94.4% | HOP-62 NSCLC 94.3% | NCI-H460 lung 121% | HOP-92 NSCLC 89.9% | A549/ATCC NSCLC 96.5% | 786-0 renal 107% | COLO 205 colon 103% | DU-145 prostate 113% | K-562 leukemia 91.8% | MALME-3M melanoma 108% | MDA-MB-231 breast 98.5% | SF-268 CNS 121% | SF-295 CNS 113% | SF-539 CNS 98% | UACC-257 melanoma 105% | M14 melanoma 105%

O=C(CNC(=O)c1cccc2ccccc12)Nc1ccccc1Oc1cccc(O)c1
active: K-562 leukemia 9.03% [5 µM] | RXF 393 renal -19% [5 µM] | SF-295 CNS 3.33% [5 µM] | SF-539 CNS -18.4% [5 µM] | M14 melanoma -8.22% [5 µM]
inactive: NCI-H23 lung 41.5% [5 µM] | NCI-H226 lung 58.6% [5 µM] | NCI-H322M lung 45.1% [5 µM] | HOP-62 NSCLC 19.2% [5 µM] | NCI-H460 lung 11.2% [5 µM] | HOP-92 NSCLC 72.9% [5 µM] | A549/ATCC NSCLC 21.8% [5 µM] | 786-0 renal 19.6% [5 µM] | COLO 205 colon 33.8% [5 µM] | DU-145 prostate 17.1% [5 µM] | MALME-3M melanoma 63.6% [5 µM] | MDA-MB-231 breast 48.9% [5 µM] | SF-268 CNS 49.9% [5 µM] | UACC-257 melanoma 45% [5 µM]

CCCCc1n(Cc2ccc3ccccc3c2)cc[n+]1Cc1ccc2ccccc2c1
active: NCI-H23 lung -23.8% | NCI-H226 lung -0.475% | HOP-62 NSCLC -2.71% | NCI-H460 lung -13.1% | HOP-92 NSCLC -38.2% | 786-0 renal -18.4% | COLO 205 colon -77.1% | K-562 leukemia -17.9% | MALME-3M melanoma -52.8% | MDA-MB-231 breast -92.9% | RXF 393 renal -42.7% | SF-268 CNS -12.6% | SF-295 CNS -14.1% | SF-539 CNS -4.06% | UACC-257 melanoma -33.8% | M14 melanoma -75.2%
inactive: NCI-H322M lung 23.3% | A549/ATCC NSCLC 29.8% | DU-145 prostate 13.6%

O=C(COc1ccc(/C=C2\Cc3ccccc3C2=O)cc1)c1ccc(Cl)cc1
inactive: NCI-H23 lung 89.2% | NCI-H226 lung 97.5% | NCI-H322M lung 123% | HOP-62 NSCLC 101% | NCI-H460 lung 101% | HOP-92 NSCLC 90.7% | A549/ATCC NSCLC 99.6% | 786-0 renal 102% | COLO 205 colon 117% | DU-145 prostate 117% | K-562 leukemia 92.9% | MALME-3M melanoma 124% | MDA-MB-231 breast 82.2% | RXF 393 renal 121% | SF-268 CNS 120% | SF-295 CNS 121% | SF-539 CNS 101% | UACC-257 melanoma 100% | M14 melanoma 104%

COc1ccc(-c2cc(-c3cccnc3)nc3sc(C(=O)Nc4ccccc4)c(N)c23)cc1OC
inactive: NCI-H23 lung 87.8% | NCI-H226 lung 77.2% | NCI-H322M lung 79.3% | HOP-62 NSCLC 84.3% | NCI-H460 lung 44.3% | HOP-92 NSCLC 24.9% | A549/ATCC NSCLC 74.2% | 786-0 renal 63.9% | COLO 205 colon 72.6% | DU-145 prostate 54.6% | K-562 leukemia 34.2% | MALME-3M melanoma 109% | MDA-MB-231 breast 69.7% | RXF 393 renal 76% | SF-268 CNS 69% | SF-295 CNS 77.2% | SF-539 CNS 73.3% | UACC-257 melanoma 107% | M14 melanoma 66.3%

Cc1ccc(/C=C(/C#N)n2nnc3ncccc32)cc1
inactive: NCI-H226 lung 32.1% | NCI-H322M lung 28.2% | HOP-62 NSCLC 20.5% | MALME-3M melanoma 22.7% | SF-268 CNS 25.3% | SF-295 CNS 27.8% | UACC-257 melanoma 31.1%
active: NCI-H23 lung -1.23% | NCI-H460 lung -14% | HOP-92 NSCLC -19.5% | A549/ATCC NSCLC 2.14% | 786-0 renal 5.6% | COLO 205 colon -45.3% | DU-145 prostate -27.2% | K-562 leukemia 5.03% | MDA-MB-231 breast -3.95% | RXF 393 renal -28.4% | SF-539 CNS -53.8% | M14 melanoma -4.85%

O=CNc1ccc2c(c1)Cc1cc([N+](=O)[O-])ccc1-2
active: NCI-H322M lung 9.9% | COLO 205 colon 1.14% | DU-145 prostate 0.835% | RXF 393 renal -14.6% | M14 melanoma -15.7%
inactive: NCI-H23 lung 37.9% | NCI-H226 lung 66.5% | HOP-62 NSCLC 26.5% | NCI-H460 lung 15.8% | HOP-92 NSCLC 42.4% | A549/ATCC NSCLC 18.6% | 786-0 renal 38.1% | K-562 leukemia 21.3% | MALME-3M melanoma 11.4% | MDA-MB-231 breast 34.4% | SF-268 CNS 42% | SF-295 CNS 16.3% | SF-539 CNS 27.9% | UACC-257 melanoma 59.3%

COc1cccc(-c2nc(-c3ccc(N)cc3)co2)c1
inactive: NCI-H23 lung 106% | NCI-H226 lung 94.2% | NCI-H322M lung 102% | HOP-62 NSCLC 108% | NCI-H460 lung 115% | HOP-92 NSCLC 86.8% | A549/ATCC NSCLC 84.9% | 786-0 renal 94.4% | COLO 205 colon 141% | DU-145 prostate 102% | K-562 leukemia 84.5% | MALME-3M melanoma 114% | MDA-MB-231 breast 88.1% | RXF 393 renal 93.2% | SF-268 CNS 128% | SF-295 CNS 92.8% | SF-539 CNS 110% | UACC-257 melanoma 93.1% | M14 melanoma 91.1%

Cc1n(Cc2ccc3ccccc3c2)cc[n+]1Cc1ccc2ccccc2c1
inactive: NCI-H226 lung 19% | NCI-H322M lung 48.9% | HOP-62 NSCLC 18% | A549/ATCC NSCLC 42.3% | 786-0 renal 34% | DU-145 prostate 35.2% | K-562 leukemia 10.2% | SF-268 CNS 18.9% | SF-295 CNS 15.4%
active: NCI-H23 lung 5.53% | NCI-H460 lung 9.12% | HOP-92 NSCLC -20.3% | COLO 205 colon -57.2% | MALME-3M melanoma -20.9% | MDA-MB-231 breast -24.3% | RXF 393 renal 3.41% | SF-539 CNS 5.68% | UACC-257 melanoma -28.5% | M14 melanoma -15.7%

COc1cc(C2CC(C3C(=O)N(C)C(=O)N(C)C3=O)=NN2c2cc(Cl)cc(Cl)c2)cc(OC)c1OC (stereo not given)
inactive: NCI-H23 lung 93.5% | NCI-H226 lung 85% | NCI-H322M lung 104% | HOP-62 NSCLC 89.7% | NCI-H460 lung 94.5% | HOP-92 NSCLC 88.5% | A549/ATCC NSCLC 78.2% | 786-0 renal 99.6% | COLO 205 colon 99.7% | DU-145 prostate 107% | K-562 leukemia 88.4% | MALME-3M melanoma 89.1% | MDA-MB-231 breast 103% | RXF 393 renal 99.3% | SF-268 CNS 103% | SF-295 CNS 84.4% | SF-539 CNS 96% | UACC-257 melanoma 74.2% | M14 melanoma 89.3%
